From PubChem BioAssay
Only some compounds are listed: those with a hit (about 21% of all), similar ones and a draw of the others.
IL-1B inflam inh: blocks inflammasome-driven IL-1 beta release | THP-1 LPS/ATP IL-1B secretion, AlphaLISA, 16 h; stronger effect = lower value | activity change, % at 57.5 µM | 360,000 tested, 4.7% active; in the data active means activity change below about -50%; inconclusive means mostly about -30% to -49%; further: on the % scale 0 is the no-effect control and ±100 the full control effect
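THP-1 cells pretreated 1 hr with compounds (up to 57.5 uM final), then stimulated with LPS (250 ng/mL final) plus ATP (1.25 mM final); secreted IL-1B measured by AlphaLISA after 16 hr, decreased signal indicating inhibition.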
D3 antag: D3 dopamine receptor (human) antagonism; P35462; D3R cells, DiscoveRx beta-arrestin luminescence, antagonist mode; stronger effect = lower value; max response, negative = inhibition, %; 360,000 tested, 2.5% active; in the data active means max response below about -50%; inconclusive means no clear call, values can overlap the other calls; further: on the % scale 0 is the no-effect control and ±100 the full control effect
Target sequence (P35462 whole entry, looked up): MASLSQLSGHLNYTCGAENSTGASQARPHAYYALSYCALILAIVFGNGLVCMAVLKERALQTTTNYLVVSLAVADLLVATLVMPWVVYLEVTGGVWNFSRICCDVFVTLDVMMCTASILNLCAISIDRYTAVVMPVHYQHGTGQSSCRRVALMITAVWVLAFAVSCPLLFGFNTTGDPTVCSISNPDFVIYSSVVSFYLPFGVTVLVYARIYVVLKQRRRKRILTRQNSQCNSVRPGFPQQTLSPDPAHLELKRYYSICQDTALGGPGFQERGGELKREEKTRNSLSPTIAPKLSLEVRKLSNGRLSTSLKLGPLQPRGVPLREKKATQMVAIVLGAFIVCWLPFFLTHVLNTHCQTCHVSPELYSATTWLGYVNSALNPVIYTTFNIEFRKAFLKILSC
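Cells plated overnight at 1500 cells/well, then exposed to library compounds with dopamine controls for 90 minutes at 37 degrees C. DiscoveRx reagent added for 30–60 minutes at room temperature; luminescence read, quantitative HTS format.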
DT40 TDP1 no CPT: qHTS for Inhibitors of human tyrosyl-DNA phosphodiesterase 1 (TDP1): qHTS in cells in absence of CPT; DT40 Tdp1-/- hTDP1 cells, no CPT, ATP luminescence, 48 h; Potency, µM (series often up to 46.2 µM), for inactives: top-dose activity change, negative = growth inhibition, usual class: inhibitors; 420,000 tested, 15% active; further: potency means the concentration at half of the fitted maximal effect; on the % scale 0 is the no-effect control and ±100 the full control effect; nearly all actives have a fitted effect of over 55% in size
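Growth of hTDP1-complemented DT40 Tdp1-knockout cells is measured by ATP luminescence after at least 48 hr compound exposure at 37 °C, with DMSO substituting for the 20 nM CPT used in the parallel screen.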
ClpP mod: qHTS Assay for Activators of ClpP | purified B. subtilis ClpP, FRET peptide cleavage, 20 min | ATP-dependent Clp protease proteolytic subunit (Bacillus subtilis (strain 168)), P80244 | 340,000 tested, 1.9% active | Potency, µM (series often up to 57.5 µM), without a hit: at the highest dose activity change, negative = active; active means well fitted falling curve with a large enough effect; inconclusive means small, poorly fitted or top-dose-only effect; inactive means no such curve, though single readings can be large or run the other way; further: potency means the concentration at half of the fitted maximal effect; the source files actives as falling curves though it sought activators and does not explain the sign; nearly all actives have a fitted effect of over 65% in size
Target sequence (P80244 whole entry, looked up): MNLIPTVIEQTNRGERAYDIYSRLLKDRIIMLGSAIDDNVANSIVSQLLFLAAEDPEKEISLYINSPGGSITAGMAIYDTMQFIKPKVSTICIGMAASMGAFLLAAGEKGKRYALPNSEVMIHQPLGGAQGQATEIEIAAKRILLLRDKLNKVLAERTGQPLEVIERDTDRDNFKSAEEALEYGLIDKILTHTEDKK
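FRET quenching reversal measured ClpP activation: 10 microg/mL B. subtilis ClpP at pH 8 with the FRET-FV decapeptide, read at 430 nm after 320 nm excitation. The 20-min minus 0-min signal was scaled between DMSO/no-enzyme wells and ADEP (5.8 microM final).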
D3 ag: activates the human D3 dopamine receptor | 410,000 tested, 0.58% active | P35462 | max activation, % | D3R DiscoveRx beta-arrestin cells, luminescence, 90 min; in the data active means max activation above about 30%; further: 0% is about no effect
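Agonist-mode cell screen: cells plated at 1500/well and incubated overnight at 37 °C, then exposed to library compounds for 90 min at 37 °C. Detection reagent was added for 30–60 min at room temperature, and luminescence was read.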
DT40 TDP1 CPT: DT40-hTDP1 cell growth loss with CPT. chicken DT40 Tdp1-/-;hTDP1 cells + 20 nM CPT, ATP luminescence, 48 h. Potency, µM (titrated, usually from 46.2 µM), for the others: top-dose activity change, negative = growth inhibition, hits mostly inhibitors. 420,000 tested, 12% active. AID 686979; further: potency means the concentration at half of the fitted maximal effect; on the % scale 0 is the no-effect control and ±100 the full control effect; nearly all actives have a fitted effect of over 55% in size
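Chicken DT40 Tdp1-/- cells stably complemented with human TDP1 were seeded at 400 cells/well in medium containing 20 nM camptothecin, exposed to pin-transferred compounds, and grown at 37 °C for at least 48 hr. Viability was read as ATP luminescence.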
Active calls of the source: *. Unless noted, the call rests on the fitted dose curve; in most records, active means well fitted inhibition curve with a large enough effect; inconclusive means small, poorly fitted or top-dose-only effect; inactive means flat fitted curve, though single readings scatter.

`COc1cc([N+](=O)[O-])ccc1NC(=O)NNC(=O)c1sccc1C` gave IL-1B inflam inh -28, D3 antag -18, DT40 TDP1 no CPT 18%, ClpP mod 0%, D3 ag -16 and DT40 TDP1 CPT -3%.
`COc1ccc(C2CC(=O)c3c([nH]c(C(=O)OCc4ccccc4)c3C)C2)cc1` (centres undefined) gave DT40 TDP1 no CPT inconclusive, ClpP mod -1%, D3 ag -8 and DT40 TDP1 CPT 12µM*.
`COc1cccc(/C=C/c2ccnc3ccccc23)c1OC` gave DT40 TDP1 no CPT 11µM*, ClpP mod inconclusive and DT40 TDP1 CPT inconclusive.
Screening CCOc1cc(-c2noc(N)c2C(=O)OC)cc(OCC)c1OCC returned IL-1B inflam inh -106*, D3 antag 13, DT40 TDP1 no CPT inconclusive, ClpP mod 0%, D3 ag 8 and DT40 TDP1 CPT -13%.
Screening O=C(O)CCCCCn1c(SCC(=O)c2ccc(O)c(O)c2)nc2ccsc2c1=O returned IL-1B inflam inh 13, D3 antag 9, DT40 TDP1 no CPT 16%, ClpP mod 7.9µM*, D3 ag 6 and DT40 TDP1 CPT 15%.
CCc1ccc(NCc2nc3ccccc3c(=O)[nH]2)cc1 was read as IL-1B inflam inh 22, D3 antag -14, DT40 TDP1 no CPT -12%, ClpP mod -3%, D3 ag 1 and DT40 TDP1 CPT -10%.
`COc1ccc(C(=O)O)cc1S(=O)(=O)Nc1ccc(N2CCCCC2)cc1` gave IL-1B inflam inh 8, D3 antag -10, DT40 TDP1 no CPT -3%, D3 ag 10 and DT40 TDP1 CPT 3%.
Screening O=C(NC(c1ccc(-c2ccccc2)cc1)c1cnccn1)C1CCN(CCCOc2ccccc2)CC1 (centres undefined) returned IL-1B inflam inh -21, D3 antag -73*, DT40 TDP1 no CPT 13µM*, ClpP mod -1%, D3 ag -15 and DT40 TDP1 CPT 23µM*.
Screening Cc1ccc2c(c1)/C(=C/c1ccc(F)cc1)C(=O)N2 returned IL-1B inflam inh -75*, D3 antag -21, DT40 TDP1 no CPT 21µM*, ClpP mod 1%, D3 ag -6 and DT40 TDP1 CPT inconclusive.
CC(C(=O)NCC1CCCCC1)N1CCN(S(=O)(=O)c2cccs2)CC1 (centres undefined) was read as IL-1B inflam inh -4, D3 antag 28, DT40 TDP1 no CPT inconclusive, ClpP mod -2%, D3 ag 3 and DT40 TDP1 CPT inconclusive.
Cc1ccccc1NC(=O)CNC(=O)N1CC(=O)Nc2ccccc21 was read as IL-1B inflam inh 20, D3 antag 37, DT40 TDP1 no CPT 5%, ClpP mod -3%, D3 ag 4 and DT40 TDP1 CPT 3%.
`CC(C)CN(C(=O)COC(=O)c1ccc(Br)cc1)c1c(N)n(Cc2ccccc2)c(=O)[nH]c1=O` gave IL-1B inflam inh inconclusive, D3 antag 8, DT40 TDP1 no CPT inconclusive, ClpP mod -2%, D3 ag -2 and DT40 TDP1 CPT inconclusive.
For NC(=O)CSc1nc2c(c(=O)n1-c1ccccc1)C1(CCCCC1)Cc1ccccc1-2 the results were IL-1B inflam inh -53*, D3 antag -13, DT40 TDP1 no CPT inconclusive, D3 ag -4 and DT40 TDP1 CPT inconclusive.
For Cn1c(=O)c2c(nc(CN3CCN(C(=O)c4ccco4)CC3)n2CC(=O)C(C)(C)C)n(C)c1=O the results were IL-1B inflam inh 6, D3 antag -11, DT40 TDP1 no CPT -22%, D3 ag -9 and DT40 TDP1 CPT -2%.
`COc1cc(Cl)c(C)cc1NC(=O)CC1Oc2ccccc2NC1=O` (centres undefined) gave DT40 TDP1 no CPT inconclusive, ClpP mod -1%, D3 ag 1 and DT40 TDP1 CPT inconclusive.
Screening CCCc1nc2c(C)cc(Br)cn2c1Cc1ccsc1 returned IL-1B inflam inh 25, D3 antag 5, DT40 TDP1 no CPT 23µM*, ClpP mod -5%, D3 ag 6 and DT40 TDP1 CPT inconclusive.
`O=C(O)c1ccc(NC(=O)c2cc3c([nH]c2=O)CCCC3=O)cc1` gave DT40 TDP1 no CPT -13%, ClpP mod inconclusive and DT40 TDP1 CPT -3%.
For O=C(CCCn1c(=S)[nH]c2cc3c(cc2c1=O)OCO3)NCc1cccc(Cl)c1 the results were IL-1B inflam inh 40, D3 antag 7, DT40 TDP1 no CPT inconclusive, ClpP mod -2%, D3 ag 0 and DT40 TDP1 CPT inconclusive.
`COC(=O)c1cc(C)nc2c1c(=O)nc(SCc1cccc(C(F)(F)F)c1)n2C1CC1` gave DT40 TDP1 no CPT 3%, ClpP mod -1%, D3 ag -9 and DT40 TDP1 CPT -5%.
Screening Cc1ccc(-c2ccc(=O)n(CCC(=O)N3CCN(Cc4ccccc4)CC3)n2)cc1 returned IL-1B inflam inh -20, D3 antag 4, DT40 TDP1 no CPT inconclusive, D3 ag 7 and DT40 TDP1 CPT 3%.
`COc1ccc(CCN2C(=O)CN(C3CCC(C)CC3)C(=O)C2c2ccc(OC(C)C)c(OC)c2)cc1OC` (centres undefined) gave DT40 TDP1 no CPT inconclusive, ClpP mod 3%, D3 ag -12 and DT40 TDP1 CPT 16µM*.
Screening CCOc1ccc(NC(=O)c2ccccc2OC)cc1 returned IL-1B inflam inh 4, D3 antag 0, DT40 TDP1 no CPT -20%, ClpP mod 0%, D3 ag 1 and DT40 TDP1 CPT -6%.
Screening CCNCc1ccc(OCc2cccs2)c(OCC)c1 returned IL-1B inflam inh 16, D3 antag -1, DT40 TDP1 no CPT -22%, ClpP mod -4%, D3 ag -2 and DT40 TDP1 CPT inconclusive.
`Oc1ccc(N=Cc2cc(Br)c(N3CCOCC3)o2)cc1` gave IL-1B inflam inh 0, D3 antag 5, DT40 TDP1 no CPT 21µM*, ClpP mod 1%, D3 ag -3 and DT40 TDP1 CPT inconclusive.
`CC(C)OC(=O)c1ccc(NC(=O)CSc2nc(-c3cccs3)cc(C(F)(F)F)n2)cc1` gave DT40 TDP1 no CPT 29µM*, ClpP mod inconclusive, D3 ag 3 and DT40 TDP1 CPT 16µM*.
